# A selection: hits, their analogues and other compounds. The true share with any hit is near 4.1%.
# hgDAF12 agonist: agonists of H. glycines DAF-12 nuclear receptor. HEK293 GAL4-hgDAF12 UAS-luciferase reporter, agonist luminescence; normalized to butyrate control. activation, % at 6.8 µM. actives 1.8% (n = 370,000);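 active means activation above a cutoff set at the mean of all screened compounds plus 3 SD, cut at about 10% in these data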;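 further: 0% = DMSO wells and 100% = sodium butyrate wells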
# hcDAF12 agonist: activators of H. contortus DAF-12 nuclear receptor; actives 1.4% (n = 370,000); activation, % at 6.8 µM; HEK293 hcDAF-12 lit1-tk-luc reporter, luminescence; 0% DMSO, 100% Δ7-dafachronic acid;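 active means activation above the mean of all tested compounds plus 3 SD, cut at about 5.5% in these data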;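 further: 100% = response to 3 µM Δ7-dafachronic acid high control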
# DAX1 inh-1: blocks DAX1 repression of SF-1 activated StAR promoter; HEK293T StAR-luciferase reporter, SF-1/DAX-1 repression relief; actives 1.1% (n = 370,000); inhibition, % at 6.8 µM;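 active means inhibition above the mean over all tested compounds plus 3 SD, cut at about 3.6% in these data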;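 further: 0% = DAX-1 cells with DMSO and 100% = cells lacking DAX-1 with DMSO; higher inhibition means more luminescence from relief of DAX-1 repression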
# ssDAF12 agonist: activates DAF-12 receptor from parasite S. stercoralis; HEK293 ssDAF-12/GRIP1 lit1-tk-luc reporter, luminescence; % of 3 µM dafachronic acid response; activation, % at 6.8 µM; actives 1% (n = 370,000); AID 652126;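 active means activation above the mean over all tested compounds plus 3 SD, cut at about 0.9% in these data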;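 further: 0% = DMSO-only wells and 100% = 3 µM delta7-dafachronic acid wells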
# DAX1 inh-2: inhibitors of human orphan nuclear receptor DAX1 (NR0B1); HEK293 Gal4-DAX1 luciferase reporter, luminescence; inhibition, % at 6.75 µM; AID 504766; actives 0.99% (n = 340,000);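 active means inhibition above the mean over all tested compounds plus 3 SD, cut at about 4.2% in these data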;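 further: 0% = DAX1-transfected cells with DMSO and 100% = empty-vector control cells with DMSO; inhibition shows as a rise in luminescence from relieved DAX1 repression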
# Target sequence (P51843 207-470 limits assumed): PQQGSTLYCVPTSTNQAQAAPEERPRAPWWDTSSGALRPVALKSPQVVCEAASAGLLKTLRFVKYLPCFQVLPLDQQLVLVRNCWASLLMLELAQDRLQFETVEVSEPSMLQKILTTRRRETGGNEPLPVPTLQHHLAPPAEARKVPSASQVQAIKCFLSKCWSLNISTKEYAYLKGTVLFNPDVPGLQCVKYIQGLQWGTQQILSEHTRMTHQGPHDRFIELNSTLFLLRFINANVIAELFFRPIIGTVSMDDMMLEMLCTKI
# An asterisk follows results filed as active; · = not tested or not shown.
SMILES,hgDAF12 agonist,hcDAF12 agonist,DAX1 inh-1,ssDAF12 agonist,DAX1 inh-2
CCOc1ccc(CCNC(=O)COC(=O)Cc2c[nH]c3ccccc23)cc1OCC,4.6,4.4,-3.9,1.3*,0.3
COc1ccc(Oc2nc(-c3cccnc3)nc3ccccc23)cc1,1.1,-0.5,-0.4,-0.4,0.1
COc1cc(/C=N/NC(=O)C(Cc2c[nH]c3ccccc23)NC(=O)OCC(C)C)cc([N+](=O)[O-])c1OCc1ccccc1 (stereo unspecified),-1.8,1.3,0.1,0.2,5.2*
CC(C)CN1C(=O)[C@@]2(CC(=O)N(C)C2c2ccccc2)c2cc(-n3cc(CCc4ccccc4)nn3)ccc21 (stereo partly specified),0.3,-2.9,1.6,-1.2,·
O=C(CSc1nnc(COc2ccccc2)n1Cc1ccco1)Nc1ccc(OCc2ccccc2)cc1,4.2,-1.9,-1.8,-0.9,·
CCCC/C=C1/[C@@H](C(C)C)N(Cc2ccc3c(c2)OCO3)C2=N[C@H](c3ccccc3)CC(=O)N21,1.4,-1.2,·,-1.1,·
CN(CCc1ccccn1)C(=O)c1ccc(Sc2ccccc2Cl)c([N+](=O)[O-])c1,-1.1,-3.8,-1.1,-1.4,·
CCOC(=O)N1CCN(C(=O)C[C@H]2C[C@@]3(C(=O)OC)C(=C[C@H](C4CCCC4)O[C@@H]3C)N(Cc3ccc(Cl)cc3Cl)C2=O)CC1,1.1,-0.2,-1.5,-1.7,·
Cc1cc(=O)[nH]c(N/N=C/c2ccc(F)cc2)n1,-0.4,-0.6,0.2,1.3*,1.4
O=C(Nc1nc2ccccc2s1)c1cc2c(s1)-c1ccccc1OC2,2.5,-1.1,-0.1,-0.3,3.4
CC(C)[C@H](NC(=O)OC(C)(C)C)c1cc(C(=O)NC2CC2)c(N)s1,1.8,0.3,-0.6,-1.3,·
Cc1ccc2nc3ccc(N4CCCC4)nn3c(=O)c2c1,8.0,0.2,1.2,-0.7,0.3
O=C(N/N=C/c1cccnc1)c1ccccc1OCc1cccc(Br)c1,-0.5,-0.3,-0.7,-1.6,-0.6
COc1ccc(NC(=O)C2c3ccccc3OCC(=O)N2CC(F)(F)F)cc1 (stereo unspecified),-1.5,-0.6,0.7,-1.1,·
C=CCNC(=O)c1c(Cl)cnn1-c1ccc(C)cc1,11.9*,4.2,1.2,-0.2,·
O=S(=O)(Nc1nc2ccccc2s1)c1cnc(Cl)c(Br)c1,-0.3,4.8,0.8,1.0*,1.6
O=C(Nc1ccc(F)cc1)c1nc[nH]c1C(=O)Nc1ccccc1[N+](=O)[O-],6.2,-1.1,0.4,-1.3,-0.5
Cc1ccc(CNC(=O)CSCc2ccccc2F)cc1,12.9*,-1.2,1.9,-0.8,1.0
CC(C)c1ccc(C2c3[nH]c4ccccc4c3C[C@H]3C(=O)N(c4ccccc4C(=O)N4CCC[C@@H]4C(=O)O)C(=O)N23)cc1 (stereo partly specified),2.1,3.0,-0.8,0.8,0.6
O=[N+]([O-])c1ccccc1N=NNc1ccccc1,2.7,3.2,0.2,1.6*,0.1
CC(C)c1ccc2oc(-c3ccc(NC(=O)c4ncn[nH]4)cc3)nc2c1,7.2,0.8,4.0*,-0.5,-0.4
CC(=NO)c1cc(Br)c2cccc3c2c1CC3,-2.1,-1.8,-0.7,-1.5,0.6
Cc1ccc(O)c(N=Cc2cccs2)c1,8.7,5.8*,0.9,0.5,-1.1
COC(=O)c1scc(C)c1N/N=C(\C)c1ccc(F)cc1,0.6,4.3,1.1,1.0*,0.0
CCOC(=O)NC(=S)Nc1ccc(OC)cc1,0.8,3.0,-0.4,-1.4,0.8
SMILES,hgDAF12 agonist,hcDAF12 agonist,DAX1 inh-1,ssDAF12 agonist,DAX1 inh-2
N#CC1(P(=O)(c2ccccc2)c2ccccc2)CCCC1,2.1,-0.8,-0.4,-0.8,-0.2
O=C1C2C3CCC(O3)C2C(=O)N1c1cccc(O)c1 (stereo unspecified),5.0,3.9,0.3,0.9*,-1.1
O=C(Nc1ccc2c(c1)OCCO2)c1cnc2ccccn2c1=O,9.7,1.4,3.0,-0.1,1.7
Cn1c2ccccc2c(=O)c2c(=O)n(-c3ccc(F)cc3)c(-c3cccs3)nc21,-3.4,-2.2,0.1,-0.9,2.8
Cc1ccccc1C(=O)N/N=C1/SCC(=O)N1Cc1ccccc1,-5.5,-2.2,0.4,15.5*,-2.0
O=c1c(-c2c(O)cc(O)c3c(=O)cc(-c4ccc(O)cc4)oc23)c(-c2ccc(O)cc2)oc2cc(O)cc(O)c12,-3.4,-2.3,-0.7,-1.1,2.3
Cc1cccc(N2CCN(C(=O)c3cc4c(=O)n(C)c5ccccc5c4n3C)CC2)c1C,-1.6,-2.5,1.0,1.9*,-0.8
O=C(Nn1c(SCc2cccc([N+](=O)[O-])c2)nc2ccccc2c1=O)c1ccccc1,12.6*,4.3,3.4,-0.5,2.0
COc1ccc(S(=O)(=O)Cc2ccc(C(=O)NC3CC3)o2)cc1,-0.5,-1.0,-0.1,-1.8,13.2*
CCOC(=O)c1csc(NC(=O)C2CCCN(S(=O)(=O)c3cc(OC)ccc3OC)C2)n1 (stereo unspecified),-2.0,-3.9,-2.2,-0.6,·
CCCCCNC(=O)C(c1ccc(C(F)(F)F)cc1)n1c(=O)c(-c2ccco2)nc2ccccc21 (stereo unspecified),4.5,1.6,1.7,-0.1,·
COc1ccc(S[C@]2(C(=O)N3CCOCC3)CC(=O)N(c3ccc(OC)cc3)[C@@H]2c2ccc(OC)cc2)cc1,1.7,-1.0,-1.1,-1.1,·
CCCc1cc(C(=O)Nc2cc(OC)c(Cl)cc2OC)no1,-2.2,6.5*,0.3,0.7,2.1
Cc1oc2c(C)c(O)ccc2c(=O)c1-c1nncn1-c1ccccc1,4.7,2.0,-0.2,-1.1,7.1*
Cc1csc(NC(=O)c2ccccc2O)n1,3.7,-0.2,0.5,-0.1,0.5
N/C(=N\c1nc2ccccc2o1)NC(=O)c1ccccc1,9.1,0.4,2.2,-0.8,3.0
CCCCN1C2CCCC1CC(NC(=O)c1ccccc1Cl)C2 (stereo unspecified),2.4,-1.9,0.2,-0.9,4.7*
